Only some compounds are listed: those with a hit (about 1% of all), similar ones and a draw of the others.
RTF Ca sens inh – cardiac RTF calcium desensitization | P19429+P45379 | IANBD-labeled cardiac RTF, Ca2+ fluorescence | inhibition, % at 7.15 µM | 340,000 compounds, 0.12% hits | AID 493244;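 active = inhibition above the mean inhibition of all tested compounds plus 3 SD, cut at about 17% in these data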;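 note: assay run at fixed EC70 calcium of 1.6 mM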
Keap1-Nrf2 PPI – inhibitors of human Keap1-Nrf2 protein-protein interaction; Q14145; inhibition, % at 9.4 µM; Keap1 Kelch-Nrf2 peptide fluorescence polarization, 1536-well; 340,000 compounds, 0.15% hits; in the data active = inhibition above about 12%;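 note: human Keap1 Kelch domain with fluorescein labeled Nrf2 9mer peptide probe; higher means more block of Keap1 binding to Nrf2 peptide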
Target sequence (Q14145 whole entry, looked up, the tested form may be a part): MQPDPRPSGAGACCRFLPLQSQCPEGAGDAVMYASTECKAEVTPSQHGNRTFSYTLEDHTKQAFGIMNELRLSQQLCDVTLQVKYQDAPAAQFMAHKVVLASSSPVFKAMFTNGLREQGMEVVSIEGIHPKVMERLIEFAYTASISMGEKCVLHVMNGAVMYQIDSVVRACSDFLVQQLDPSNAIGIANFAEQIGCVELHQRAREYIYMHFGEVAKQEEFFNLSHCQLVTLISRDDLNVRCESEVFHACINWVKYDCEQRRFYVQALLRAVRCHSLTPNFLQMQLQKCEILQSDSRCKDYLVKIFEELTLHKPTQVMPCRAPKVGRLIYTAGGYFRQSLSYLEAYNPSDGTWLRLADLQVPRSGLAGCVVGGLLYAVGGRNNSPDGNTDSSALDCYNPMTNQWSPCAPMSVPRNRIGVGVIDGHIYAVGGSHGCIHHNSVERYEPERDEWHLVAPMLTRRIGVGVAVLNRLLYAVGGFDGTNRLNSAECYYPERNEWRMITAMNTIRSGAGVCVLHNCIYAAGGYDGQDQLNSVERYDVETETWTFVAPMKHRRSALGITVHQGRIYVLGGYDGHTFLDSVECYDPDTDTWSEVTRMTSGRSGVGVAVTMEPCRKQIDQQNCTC
LANA-H2A inh – blocks KSHV LANA binding to histone H2A/H2B | 320,000 compounds, 0.6% hits | Q9QR71 | cell-free LANA-H2A/H2B peptide, fluorescence polarization | inhibition, % (no concentration beside the values); in the data active = inhibition mostly above about 10%, no sharp cut-off; inactive = mostly below about 6.7%
C-LANA FP – KSHV C-LANA DNA binding inhibition; AID 504423; inhibition, % at 9 µM; 340,000 compounds, 0.078% hits; MBP-C-LANA/FAM-LBS DNA binding, fluorescence polarization;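 active = highest replicate inhibition at or above 60% at 9 µM, even if other replicates fall short; inactive = all replicates below 60% inhibition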
cardiac RTF act – cardiac RTF calcium sensitization. activation, % at 7.2 µM. 340,000 compounds, 0.24% hits. IANBD-labeled TnC RTF fluorescence at EC20 calcium; 0% EC20 calcium, 100% full calcium. AID 493008;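 active = activation above the mean over all tested compounds plus 3 SD, cut at about 30% in these data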;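 note: rise in fluorescence read as greater calcium sensitivity of cardiac thin filaments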
Keap1 TSA – Keap1 (human) Kelch domain binding; shares compounds with Keap1-Nrf2 PPI; Keap1 Kelch thermal shift, delta Tm; hits give high values; max delta Tm, degrees C; 400 compounds, 8% hits; AID 651823; in the data active = max delta Tm above about 0.48 degrees C
Dye-only ctr – counter-screen for Keap1 thermal shift hits: dye-only artifacts; Sypro Orange dye-only thermal melt, no protein, delta Tm; top dose 26 µM; shares compounds with Keap1-Nrf2 PPI; 140 tested, under 10 active; delta Tm, degrees C (test concentration not listed); AID 651858;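 active = at highest dose tested, delta Tm positive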
Numbers stand for hits; 0 = inactive; - = no result shown.

SMILES | RTF Ca sens inh | Keap1-Nrf2 PPI | LANA-H2A inh | C-LANA FP | cardiac RTF act | Keap1 TSA | others
CC(C)(C)OC(=O)N1CCC(C(=O)Nc2ccc(C(=O)NCCc3ccccc3)cc2)CC1 | 0 | 0 | - | 0 | 0 | -
Cc1cc(O)c(C(C)C)cc1NC(=S)Nc1cc(C(C)C)c(O)cc1C | 0 | 0 | - | 0 | 0 | -
Cc1ccc(OC(C)C(=O)N2CCN(c3ccccn3)CC2)cc1 (stereo not given) | 0 | 35 | - | 0 | 0 | 0
N#CC1=C(N)Oc2ccc3ccc(O)cc3c2C1c1ccsc1 (stereo not given) | 0 | 17 | - | 87 | 99 | 0
Cn1ccnc1Sc1cc(NCCCO)c([N+](=O)[O-])c2nonc12 | 0 | 13 | 0 | 0 | 0 | 0
CS(=O)(=O)N1CCCC(C(=O)Nc2ccc(F)c(F)c2)C1 (stereo not given) | 0 | 42 | 0 | 0 | 0 | 0 | Dye-only ctr=0
CCN1CCN(CC(=O)Nc2cc(C)on2)CC1 | 0 | 0 | 0 | 0 | 0 | -
CCc1cc[n+](-c2nc([O-])sc2C=O)cc1 | 0 | 29 | 0 | 0 | 0 | 0
O=C(C1=C(O)C(=O)N(c2nccs2)C1c1ccccc1)c1cc2ccccc2o1 (stereo not given) | 0 | 42 | 0 | 0 | 34 | 0
Cc1ncc(CO)c2c1Oc1nc(-c3ccccc3)nc(SCC(=O)N3CCOCC3)c1C2 | 0 | 0 | 0 | 0 | 0 | -
Cc1ccc2c(c1C)C(=O)C(=O)N2 | 0 | 0 | - | 0 | 0 | -
C=CCn1c(=O)/c(=C/c2ccc(O)cc2)s/c1=C(/C#N)c1nnc2n1CCCCC2 | 0 | 0 | 0 | 0 | 0 | -
CCc1cc(C(=O)c2ccc(OC)cc2)c(N)s1 | - | 26 | 0 | 0 | - | 0
O=C(N/N=C/c1c[nH]c2ccccc12)c1ccc(Br)cc1 | 0 | 0 | 0 | 0 | 0 | -
CN(N=Nc1ccc([N+](=O)[O-])cc1)c1ccccc1 | 0 | 113 | 0 | 101 | 511 | 0
CCc1ccc[n+](-c2[nH]c(=O)sc2/C=N/NC([S-])=Nc2ccccc2)c1 | 0 | 49 | 0 | 89 | 85 | 0 | Dye-only ctr=0
CC(=O)Nc1ccc2c(c1)N(C(=O)CN(C)C)c1ccccc1CC2 | 0 | 123 | 0 | 0 | 0 | 0
COc1ccc(C(=O)c2ccsc2N)cc1 | 0 | 14 | 0 | 0 | 65 | 0
N#C/C(=C\c1ccc(-c2ccc(C(=O)O)cc2)o1)C(=O)NCC1CCCO1 (stereo not given) | 0 | 0 | 0 | 0 | 0 | -
COc1cccc2cc(C(=O)NCc3ccc(Cl)cc3)c(=O)oc12 | 0 | 0 | 0 | 0 | 0 | -
CN1/C(=C\C=C2/C(=O)Oc3ccccc3C2=O)C(C)(C)c2ccccc21 | - | - | 0 | - | - | -
Cc1cccc(CSCc2ccc(C(=O)NC3CCCC3)o2)c1 | 0 | 0 | 0 | 0 | 0 | -
CCCCOc1[nH]c2nc(-c3ccco3)n(Cc3ccco3)c(=N)c2c1C#N | 0 | 16 | 0 | 0 | 0 | 0
COc1ccc2c(Cl)c(C(=O)N/N=C/c3ccc4c(c3)OCO4)sc2c1 | 0 | 0 | 0 | 0 | 0 | -
Cc1c(C(=O)N(CC(C)C)c2c(N)n(Cc3ccccc3)c(=O)[nH]c2=O)sc2nc3n(c(=O)c12)CCC3 | 0 | 0 | 0 | 0 | 0 | -
SMILES | RTF Ca sens inh | Keap1-Nrf2 PPI | LANA-H2A inh | C-LANA FP | cardiac RTF act | Keap1 TSA | others
CCOC(=O)c1ccc2ncc(C(=O)OCC)c(NCCN(C)C)c2c1 | 0 | 14 | 0 | 0 | 0 | 0 | Dye-only ctr=0
N/C(Cc1cccc2ccccc12)=N\O | 0 | 17 | 0 | - | 0 | 0 | Dye-only ctr=0
CCN1C/C(=C\c2cc(OC)c(OC)c(OC)c2)C2=NN(c3ccccc3)C(c3cc(OC)c(OC)c(OC)c3)C2C1 (stereo not given) | 0 | 0 | - | 0 | 0 | -
c1ccc2[nH]c3cc4ncnc4cc3nc2c1 | 0 | 35 | 26 | 75 | 58 | 0
COc1ccc2nc3ccccc3nc2c1NC(=O)c1ccccc1Cl | 0 | 16 | 0 | 0 | 0 | 0
COc1cc(/C=N/NC(=O)c2cc(-c3ccco3)nc3ccccc23)cc(OC)c1O | 0 | 0 | 0 | 0 | 0 | -
Cc1ccc(S(=O)(=O)NC(=O)Nc2cc(C(C)(C)C)on2)cc1 | - | - | 0 | - | - | -
CN(C)CCCN1C(=O)c2cccc3c(Br)ccc(c23)C1=O | 0 | 0 | 0 | 0 | 0 | -
CN1CCC(N(C)C(=O)c2ccc(Cl)c(S(=O)(=O)N3CCCCC3)c2)CC1 | 0 | 0 | - | 0 | 0 | -
O=C1NC(=S)N(C(=O)c2ccc(F)cc2)/C1=C/c1ccccc1 | 0 | 0 | 0 | 0 | 0 | -
Nc1ccc(S(N)(=O)=O)cc1 | 0 | 0 | 0 | 0 | 0 | -
N#CC1=C(N)Oc2cc(N)ccc2C1c1ccsc1 (stereo not given) | 0 | 0 | 0 | 0 | 0 | -
CC1(C)Cc2ccccc2C(C(=O)c2ccccc2)=N1 | 0 | 0 | 0 | 0 | 0 | -
Cc1ccc(Cn2c(=N)c(C(=O)NC3CCCC3)cc3c(=O)n4ccccc4nc32)cc1 | 0 | 16 | 0 | 0 | 0 | 0 | Dye-only ctr=0
COC(=O)N/N=C/c1cn(Cc2ccccc2Cl)c2ccccc12 | 0 | 17 | 0 | 0 | 0 | 0 | Dye-only ctr=0
O=[N+]([O-])c1ccc(S(=O)(=O)Nc2ccc(S(=O)(=O)N3CCCC3)cc2)cc1 | 0 | 0 | 0 | 0 | 0 | -
COCCCN1C(=O)c2ccc(C(=O)Nc3ccc(C)cc3C)cc2C1=O | 0 | 39 | 0 | 0 | 0 | 0
COc1ccc(C2C=C(c3ccc(C)c(C)c3)Nc3ncnn32)c(OC)c1OC (stereo not given) | 0 | 0 | 0 | 0 | 0 | -
COc1ccc(C=Nc2cccnc2N)cc1 | 0 | 23 | 0 | 0 | 0 | 0
Nc1c(Cl)ncnc1NCc1ccccc1 | 0 | 31 | 0 | 0 | 0 | 0
CC(C)C[C@H](NC(=O)OCC1c2ccccc2-c2ccccc21)C(=O)O | 0 | 0 | - | 0 | 0 | -
CN1/C(=C\C=C(/C#N)C(=O)Nc2ccc(Cl)cc2)C(C)(C)c2ccccc21 | 0 | 14 | 0 | 0 | 0 | 0
COc1cccc(-c2c3c([nH]c(=O)c2C#N)CCc2cc(OC)ccc2-3)c1 | - | - | 0 | - | - | -
CCOc1cccc(C2C(C(=O)c3ccc(C)o3)=C(O)C(=O)N2c2nccs2)c1 (stereo not given) | 0 | 24 | 15 | 0 | 0 | 0
COc1ccc(Br)cc1CNCC1CCCO1 (stereo not given) | 0 | 36 | 0 | 0 | 0 | 0
Cc1ccccc1C(=O)N1CCC(n2nccc2NC(=O)CCOc2ccccc2)CC1 | 0 | 0 | 0 | 0 | 0 | -
O=C(NNC(=O)c1cc([N+](=O)[O-])ccc1Cl)c1cccnc1 | 0 | 0 | 0 | 0 | 0 | -
Cc1cc(C)c[n+](-c2[nH]c(=O)sc2/C=N/NC([S-])=Nc2ccccc2)c1 | 0 | 26 | - | 0 | 75 | 0 | Dye-only ctr=0
CC(=O)Nc1ccc(NC(=O)CSc2nc3ccccc3c(=O)n2CCCN2CCOCC2)cc1 | 0 | 0 | 0 | 0 | 0 | -
